Read-out in assay [1]: TIMP metallopeptidase inhibitor 1 (TIMP1), TIMP1 (gene 7076)
Briefly: BSK_hDFCGF_TIMP1: BioMAP Diversity Plus: hDFCGF Assay for TIMP metallopeptidase inhibitor 1 (TIMP1) Biomarker Activity (AID 2283062). The conditions noted are these: primary human foreskin fibroblasts; actives raise or lower the signal. In outline: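 Bidirectional curve fitting against DMSO baseline yielded this endpoint, based on ELISA detection of TIMP-1 in primary human foreskin fibroblasts exposed to compound for 24 h.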

Read-out in assay [2]: Monokine induced gamma interferon (MIG), CXCL9 (gene 4283)
Briefly: BSK_hDFCGF_MIG: BioMAP Diversity Plus: hDFCGF Assay for Monokine induced gamma interferon (MIG) Biomarker Activity (AID 2283063). The conditions noted are these: primary human foreskin fibroblasts; actives raise or lower the signal. In outline:
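Endpoint derived by bidirectional fitting relative to DMSO; MIG quantified via ELISA in primary human foreskin fibroblasts harvested 24 h after dosing.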

Read-out in assay [3]: Matrix Metallopeptidase 1 (MMP1), MMP1 (gene 4312)
Briefly: BSK_hDFCGF_MMP1: BioMAP Diversity Plus: hDFCGF Assay for Matrix Metallopeptidase 1 (MMP1) Biomarker Activity (AID 2283064). The conditions noted are these: primary human foreskin fibroblasts; actives raise or lower the signal. In outline:
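Primary human foreskin fibroblasts in the hDFCGF system were dosed with test chemical, and MMP1 was measured by ELISA 24 h later. Values come from bidirectional curve fitting against the DMSO baseline.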

Read-out in assay [4]: Vascular cell adhesion molecule 1 (VCAM1), VCAM1 (gene 7412)
Briefly: BSK_hDFCGF_VCAM1: BioMAP Diversity Plus: hDFCGF Assay for Vascular cell adhesion molecule 1 (VCAM1) Biomarker Activity (AID 2283065).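 For AC50: VCAM-1 protein level quantified by ELISA after 24 h chemical exposure.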 The conditions noted are these: primary human foreskin fibroblasts; actives raise or lower the signal. In outline: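 Measured after 24 h chemical treatment of primary human skin fibroblasts, VCAM-1 was detected by ELISA and concentration-response analysed in both directions versus DMSO vehicle.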

Read-out in assay [5]: Plasminogen activator inhibitor-1 (PAI1), SERPINE1 (gene 5054)
Briefly: BSK_hDFCGF_PAI1: BioMAP Diversity Plus: hDFCGF Assay for Plasminogen activator inhibitor-1 (PAI1) Biomarker Activity (AID 2283066). The conditions noted are these: primary human foreskin fibroblasts; actives raise or lower the signal. In outline:
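Primary dermal fibroblasts (human foreskin), hDFCGF system; compound 24 h; PAI-1 by ELISA; bidirectional fit vs DMSO control.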

Read-out in assay [6]: Intercellular Adhesion Molecule 1 (ICAM1), ICAM1 (gene 3383)
Briefly: BSK_KF3CT_ICAM1: BioMAP Diversity Plus: KF3CT Assay for Intercellular Adhesion Molecule 1 (ICAM1) Biomarker Activity (AID 2283067). The conditions noted are these: primary human keratinocytes with fibroblasts; actives raise or lower the signal. The essentials:
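Bidirectional curve fitting against a DMSO baseline was applied to ICAM-1 ELISA signal from primary human skin co-cultures harvested 24 h after treatment, with SRB staining of parallel wells for overt cytotoxicity.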

Read-out in assay [7]: Interferon-gamma inducible Protein 10 (IP10), CXCL10 (gene 3627)
Briefly: BSK_KF3CT_IP10: BioMAP Diversity Plus: KF3CT Assay for Interferon-gamma inducible Protein 10 (IP10) Biomarker Activity (AID 2283068). The conditions noted are these: primary human keratinocytes with fibroblasts; actives raise or lower the signal. In outline:
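ELISA read-out of IP-10 after 24 h chemical dosing of human skin primary co-culture (keratinocytes, foreskin fibroblasts). Gain or loss of signal relative to DMSO, bidirectional curve fit.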

Assay [8] is described as follows: BSK_KF3CT_SRB: Viability Assessment in the BioMAP Diversity Plus: KF3CT Assay (AID 2283069).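 Note: total protein by sulforhodamine B staining as a cytotoxicity measure; read 24 h after compound addition.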 The conditions noted are these: primary human keratinocytes with fibroblasts. In outline:
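Human primary keratinocyte plus foreskin fibroblast co-culture exposed to chemicals for 24 h. Total protein measured by 0.1% sulforhodamine B staining after 10% TCA fixation, read at 560 nm; bidirectional fitting versus DMSO baseline.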

Read-out in assay [9]: Interleukin-1 alpha (IL1a), IL1A (gene 3552)
Briefly: BSK_KF3CT_IL1a: BioMAP Diversity Plus: KF3CT Assay for Interleukin-1 alpha (IL1a) Biomarker Activity (AID 2283070). The conditions noted are these: primary human keratinocytes with fibroblasts; actives raise or lower the signal. In outline: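 Human keratinocyte plus foreskin fibroblast primary co-culture, sampled 24 h after chemical dosing. IL-1a measured by ELISA; responses fitted bidirectionally against DMSO baseline (negative control), so gain or loss of signal both count.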

Read-out in assay [10]: TIMP metallopeptidase inhibitor 2 (TIMP2), TIMP2 (gene 7077)
Briefly: BSK_KF3CT_TIMP2: BioMAP Diversity Plus: KF3CT Assay for TIMP metallopeptidase inhibitor 2 (TIMP2) Biomarker Activity (AID 2283071). The conditions noted are these: primary human keratinocytes with fibroblasts; actives raise or lower the signal. In outline: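 Cells: human keratinocytes co-cultured with foreskin fibroblasts. Treat with chemical, 24 h. Measure TIMP-2 by ELISA; fit curves bidirectionally vs DMSO baseline.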

Read-out in assay [11]: Transforming growth factor beta 1 (TGFb1), TGFB1 (gene 7040)
Briefly: BSK_KF3CT_TGFb1: BioMAP Diversity Plus: KF3CT Assay for Transforming growth factor beta 1 (TGFb1) Biomarker Activity (AID 2283072). The conditions noted are these: primary human keratinocytes with fibroblasts; actives raise or lower the signal. In outline:
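Primary human skin cells (keratinocytes, foreskin fibroblasts) were co-cultured, exposed to test chemical and sampled at 24 h. TGF-b1 levels were measured by ELISA and fitted bidirectionally relative to DMSO.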

Read-out in assay [12]: C-C motif chemokine 2 (Homo sapiens) (UniProt P13500)
Briefly: BSK_KF3CT_MCP1: BioMAP Diversity Plus: KF3CT Assay for Monocyte Chemoattractant Protein 1 (MCP1/CCL2) Biomarker Activity (AID 2283073). The conditions noted are these: primary human keratinocytes with fibroblasts; actives raise or lower the signal. The essentials:
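Biomarker MCP-1 is measured by ELISA in primary human keratinocytes co-cultured with foreskin fibroblasts, 24 h after chemical treatment; DMSO serves as the negative control and activity baseline.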

Read-out in assay [13]: Matrix Metallopeptidase 9 (MMP9), MMP9 (gene 4318)
Briefly: BSK_KF3CT_MMP9: BioMAP Diversity Plus: KF3CT Assay for Matrix Metallopeptidase 9 (MMP9) Biomarker Activity (AID 2283074).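 For AC50: MMP9 protein level quantified by ELISA in the co-culture.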 The conditions noted are these: primary human keratinocytes with fibroblasts; actives raise or lower the signal. The essentials:
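Keratinocyte plus foreskin fibroblast human primary skin co-culture was dosed with chemical and MMP-9 was quantified by ELISA 24 h later. Bidirectional curve fitting used DMSO as negative control and activity baseline.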

Read-out in assay [14]: urokinase plasminogen activator (uPA), PLAU (gene 5328)
Briefly: BSK_KF3CT_uPA: BioMAP Diversity Plus: KF3CT Assay for urokinase plasminogen activator (uPA) Biomarker Activity (AID 2283075). The conditions noted are these: primary human keratinocytes with fibroblasts; actives raise or lower the signal. In outline:
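Human keratinocyte plus foreskin fibroblast primary co-culture exposed to chemical for 24 h. uPA levels were quantified by ELISA, and activity was fitted bidirectionally against a DMSO negative-control baseline.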

Read-out in assay [15]: CD40, CD40 (gene 958)
Briefly: BSK_LPS_CD40: BioMAP Diversity Plus: LPS Assay for CD40 Biomarker Activity (AID 2283076). The conditions noted are these: primary human HUVEC with PBMC; actives raise or lower the signal. The essentials: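 Using a multiplexed primary human co-culture (umbilical vein endothelium plus PBMC), CD40 was read by ELISA 24 h after dosing, with cytotoxicity tracked by sulforhodamine B staining of parallel cultures and activity fitted bidirectionally versus DMSO.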

Read-out in assay [16]: E-selectin (Homo sapiens) (UniProt P16581)
Briefly: BSK_LPS_Eselectin: BioMAP Diversity Plus: LPS Assay for Eselectin Biomarker Activity (AID 2283077). The conditions noted are these: primary human HUVEC with PBMC; actives raise or lower the signal. In outline:
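Dose chemical onto LPS-driven HUVEC/PBMC co-culture; after 24 h, run ELISA for E-selectin; fit up- and down-going responses relative to DMSO control.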

Read-out in assay [17]: Interleukin-8 (IL8), CXCL8 (gene 3576)
Briefly: BSK_LPS_IL8: BioMAP Diversity Plus: LPS Assay for Interleukin-8 (IL8) Biomarker Activity (AID 2283078). The conditions noted are these: primary human HUVEC with PBMC; actives raise or lower the signal. In outline: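 In this LPS system, chemical-treated human umbilical vein endothelium/PBMC co-cultures were harvested at 24 h for IL-8 ELISA.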

The nature of assay [18]: BSK_LPS_SRB: Viability Assessment in the BioMAP Diversity Plus: LPS Assay (AID 2283079).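 Note: total protein by sulforhodamine B absorbance as a cytotoxicity measure; measured one day after compound addition.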 The conditions noted are these: primary human HUVEC with PBMC. In outline: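 Cytotoxicity endpoint in human endothelial–PBMC co-culture: 24 h exposure, then SRB (0.1%) staining, 560 nm read.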
Read-out in assay [19]: Interleukin-1 alpha (IL1a), IL1A (gene 3552)
Briefly: BSK_LPS_IL1a: BioMAP Diversity Plus: LPS Assay for Interleukin-1 alpha (IL1a) Biomarker Activity (AID 2283080). The conditions noted are these: primary human HUVEC with PBMC; actives raise or lower the signal. In outline: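 Primary human HUVEC and PBMC co-culture stimulated with LPS is dosed and harvested at 24 h. Both increases and decreases in ELISA-measured IL-1a are scored relative to DMSO.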

Read-out in assay [20]: Monocyte Chemoattractant Protein-1 (MCP1), CCL2 (gene 6347)
Briefly: BSK_LPS_MCP1: BioMAP Diversity Plus: LPS Assay for Monocyte Chemoattractant Protein-1 (MCP1) Biomarker Activity (AID 2283081).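 For AC50: secreted MCP-1 protein quantified by ELISA in culture supernatant.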 The conditions noted are these: primary human HUVEC with PBMC; actives raise or lower the signal. In outline: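 Values derive from bidirectional fitting against DMSO of ELISA-measured MCP-1 in a human primary endothelial and mononuclear cell co-culture, 24 h after chemical addition under LPS activation.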

Calls of active or inactive are those of the source. Rule for the calls: active = hit-call score of the fitted dose curve at least 0.9, where 1 is the maximum; inactive = score below 0.9.

Sequence of E-selectin (Homo sapiens) (P16581 whole entry, looked up): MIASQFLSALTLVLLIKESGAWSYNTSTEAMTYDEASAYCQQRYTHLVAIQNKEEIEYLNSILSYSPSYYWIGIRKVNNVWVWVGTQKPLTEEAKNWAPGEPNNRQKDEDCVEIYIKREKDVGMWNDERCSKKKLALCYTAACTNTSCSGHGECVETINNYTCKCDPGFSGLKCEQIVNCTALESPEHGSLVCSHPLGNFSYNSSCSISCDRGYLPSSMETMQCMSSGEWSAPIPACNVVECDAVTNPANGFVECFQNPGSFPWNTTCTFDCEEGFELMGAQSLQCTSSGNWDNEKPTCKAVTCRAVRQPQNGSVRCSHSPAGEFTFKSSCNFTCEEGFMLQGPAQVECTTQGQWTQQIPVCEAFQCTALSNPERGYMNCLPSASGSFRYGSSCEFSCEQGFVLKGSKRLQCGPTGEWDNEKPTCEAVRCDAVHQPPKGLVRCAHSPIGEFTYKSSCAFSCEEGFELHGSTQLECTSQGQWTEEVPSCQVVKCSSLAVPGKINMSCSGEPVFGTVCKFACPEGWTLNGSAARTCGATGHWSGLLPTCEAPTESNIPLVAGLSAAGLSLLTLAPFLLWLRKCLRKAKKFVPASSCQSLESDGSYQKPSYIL

For `CCCCC(CC)COC(=O)c1ccc(C(=O)OCC(CC)CCCC)c(C(=O)OCC(CC)CCCC)c1` (configuration not stated), the result in assay [1], in assay [2], in [3], in assay [4], in assay [5] and in [6] was inactive. The result in assay [7], in assay [8], in assay [9], in assay [10], in assay [11] and in assay [12] was inactive. For the same compound, the result in [13], in assay [14], in assay [15], in [16], in assay [17] and in assay [18] was inactive. The outcome in [19] and in assay [20] was inactive.
Take `CCCCCCCCCCCCCN1CC(C)OC(C)C1` (configuration not stated): the result in assay [1], in [2], in assay [3], in assay [4], in [5] and in assay [6] was inactive. For the same compound, the outcome in assay [7], in assay [8], in assay [9], in assay [10], in assay [11] and in assay [12] was inactive. The outcome in assay [13], in assay [14], in assay [15], in [16], in assay [17] and in [18] was inactive. Further, the outcome in [19] was inactive.
The term AC50 denotes the midpoint of the concentration-response curve, whichever way the signal moves. Take `Cc1cc(N=Nc2ccccc2C)ccc1N`: the result in [1], in assay [3], in assay [12], in assay [15], in assay [16] and in [17] was inactive. Also, in assay [19], the outcome was inactive. Besides, the AC50 in assay [2] is 33.4 µM (active); in assay [4], 23.5 µM (active); in assay [5] it was 32.1 µM (active); in [6], 31.8 µM (active); in [7], 33.7 µM (active); in assay [8], 29.9 µM (active). Also, the AC50 in assay [9] is 37.9 µM (active); in assay [10], 20 µM (active); in assay [11] it was 28.5 µM (active); in [13], 19.9 µM (active); in assay [14], 39.2 µM (active); in [18], 9.83 µM (active).
Regarding `ClC1=C(Cl)C2(Cl)C3C(Cl)C=CC3C1(Cl)C2(Cl)Cl` (configuration not stated), the AC50 was 9.82 µM (active) in assay [1]; 10.6 µM (active) in [2]; 13.4 µM (active) in [3]; 8.26 µM (active) in assay [4]; 9.78 µM (active) in [5]; 30.2 µM (active) in [6]. In addition, the AC50 in assay [7] is 15.3 µM (active); in assay [8] it was 28.6 µM (active); in assay [9], 27.3 µM (active); in assay [10] it was 24.6 µM (active); in assay [11], 14 µM (active); in assay [12], 14.6 µM (active). In addition, the AC50 was 13.8 µM (active) in assay [13]; 31 µM (active) in assay [14]; 30.9 µM (active) in assay [15]; 30.6 µM (active) in assay [16]; 31.6 µM (active) in assay [17]; 29.5 µM (active) in assay [18]. The half-maximal activity concentration (AC50) in assay [19] is 30 µM (active); in assay [20], 31.4 µM (active).
For the compound `Clc1ccc(Cl)c(Cl)c1`, the outcome in assay [1], in assay [2], in [3], in assay [4], in [5] and in [6] was inactive. Also, the result in assay [7], in assay [8], in assay [9], in assay [10], in assay [11] and in assay [12] was inactive. For the same compound, the outcome in [13], in assay [14], in [15], in assay [16], in assay [17] and in [18] was inactive. In addition, the result in [19] was inactive.
Regarding `O=Cc1ccco1`, the result in assay [1], in assay [2], in [3], in [4], in [5] and in assay [6] was inactive. The result in assay [7], in [8], in [9], in [10], in assay [11] and in assay [12] was inactive. Besides, the outcome in [13], in [14], in assay [15], in [16], in assay [17] and in [18] was inactive. The result in [19] and in assay [20] was inactive.

Source of the values: PubChem BioAssay (EPA / NIEHS).
